A number with no mark means an inactive call.
Tested on: Vero E6 infected with SARS-CoV-2
Test: inhibition of SARS-CoV-2 cytopathic effect; higher = more antiviral protection, active = above 15
Details: 48 h

## CCN(CC)CCOC(=O)c1cc(Cl)c(N)cc1OC
1 nM
  inhibition of SARS-CoV-2 cytopathic effect: 3.29%
8.33 nM
  inhibition of SARS-CoV-2 cytopathic effect: 3.49%
100 nM
  inhibition of SARS-CoV-2 cytopathic effect: 1.89%
833.33 nM
  inhibition of SARS-CoV-2 cytopathic effect: -0.08%
10000 nM
  inhibition of SARS-CoV-2 cytopathic effect: -0.47%

## CCN1CCN(c2ccc(Nc3cc(N(C)C(=O)Nc4c(Cl)c(OC)cc(OC)c4Cl)ncn3)cc2)CC1
1 nM
  inhibition of SARS-CoV-2 cytopathic effect: -2.08%
8.33 nM
  inhibition of SARS-CoV-2 cytopathic effect: -5.16%
100 nM
  inhibition of SARS-CoV-2 cytopathic effect: 0.14%
833.33 nM
  inhibition of SARS-CoV-2 cytopathic effect: -2.75%
10000 nM
  inhibition of SARS-CoV-2 cytopathic effect: 23.9% (active)

## Cc1cc(O)c2c(=O)c3c(O)cc(O)c4c5c(O)cc(O)c6c(=O)c7c(O)cc(C)c8c1c2c(c34)c(c78)c65 [hypericin]
1 nM
  inhibition of SARS-CoV-2 cytopathic effect: 3.48%
8.33 nM
  inhibition of SARS-CoV-2 cytopathic effect: -1.72%
100 nM
  inhibition of SARS-CoV-2 cytopathic effect: -6.89%
833.33 nM
  inhibition of SARS-CoV-2 cytopathic effect: -0.08%
10000 nM
  inhibition of SARS-CoV-2 cytopathic effect: -4.81%

## O=C1[C@H](CC[C@H](O)c2ccc(F)cc2)[C@@H](c2ccc(O)cc2)N1c1ccc(F)cc1 [ezetimibe]
1 nM
  inhibition of SARS-CoV-2 cytopathic effect: 0.31%
8.33 nM
  inhibition of SARS-CoV-2 cytopathic effect: 0.64%
100 nM
  inhibition of SARS-CoV-2 cytopathic effect: -0.99%
833.33 nM
  inhibition of SARS-CoV-2 cytopathic effect: 2.19%
10000 nM
  inhibition of SARS-CoV-2 cytopathic effect: 5.44%

## CCOc1nc2c(N)ncnc2n1CC
1 nM
  inhibition of SARS-CoV-2 cytopathic effect: -1.28%
8.33 nM
  inhibition of SARS-CoV-2 cytopathic effect: 2.22%
100 nM
  inhibition of SARS-CoV-2 cytopathic effect: -1.47%
833.33 nM
  inhibition of SARS-CoV-2 cytopathic effect: 1.94%
10000 nM
  inhibition of SARS-CoV-2 cytopathic effect: -1.72%

## OC[C@H]1O[C@@H](O[C@@H]2[C@@H](CO)OC(O)(CO)[C@H]2O)[C@H](O)[C@@H](O)[C@H]1O (mixture of isomers) [lactulose]
1 nM
  inhibition of SARS-CoV-2 cytopathic effect: 1.11%
8.33 nM
  inhibition of SARS-CoV-2 cytopathic effect: 0.23%
100 nM
  inhibition of SARS-CoV-2 cytopathic effect: -0.45%
833.33 nM
  inhibition of SARS-CoV-2 cytopathic effect: -1.79%
10000 nM
  inhibition of SARS-CoV-2 cytopathic effect: 1.61%

## COc1ccccc1N1CCN(CCN(C(=O)C2CCCCC2)c2ccccn2)CC1
1 nM
  inhibition of SARS-CoV-2 cytopathic effect: -3.64%
8.33 nM
  inhibition of SARS-CoV-2 cytopathic effect: -4.61%
100 nM
  inhibition of SARS-CoV-2 cytopathic effect: -0.56%
833.33 nM
  inhibition of SARS-CoV-2 cytopathic effect: 3.47%
10000 nM
  inhibition of SARS-CoV-2 cytopathic effect: -0.29%

## Oc1ccc2c3c1O[C@H]1c4oc5ccccc5c4C[C@@]4(O)[C@@H](C2)N(CC2CC2)CC[C@]314 [naltriben]
1 nM
  inhibition of SARS-CoV-2 cytopathic effect: 0.92%
8.33 nM
  inhibition of SARS-CoV-2 cytopathic effect: -0.89%
100 nM
  inhibition of SARS-CoV-2 cytopathic effect: 0.12%
833.33 nM
  inhibition of SARS-CoV-2 cytopathic effect: -0.45%
10000 nM
  inhibition of SARS-CoV-2 cytopathic effect: -2.94%

## Oc1cccc(-c2c3nc(c(-c4cccc(O)c4)c4ccc([nH]4)c(-c4cccc(O)c4)c4nc(c(-c5cccc(O)c5)c5ccc2[nH]5)CC4)C=C3)c1 [temoporfin]
1 nM
  inhibition of SARS-CoV-2 cytopathic effect: -0.78%
8.33 nM
  inhibition of SARS-CoV-2 cytopathic effect: 3.96%
100 nM
  inhibition of SARS-CoV-2 cytopathic effect: -0.62%
833.33 nM
  inhibition of SARS-CoV-2 cytopathic effect: -2.48%
10000 nM
  inhibition of SARS-CoV-2 cytopathic effect: -5.99%

## O=c1c2ccccc2nc2n1CCc1c-2[nH]c2ccccc12 [rutaecarpine]
1 nM
  inhibition of SARS-CoV-2 cytopathic effect: -1.97%
8.33 nM
  inhibition of SARS-CoV-2 cytopathic effect: 0.36%
100 nM
  inhibition of SARS-CoV-2 cytopathic effect: -0.87%
833.33 nM
  inhibition of SARS-CoV-2 cytopathic effect: 0.6%
10000 nM
  inhibition of SARS-CoV-2 cytopathic effect: -0.59%

## Nc1ncnc2c1ncn2C1CCCO1 (stereo not given)
1 nM
  inhibition of SARS-CoV-2 cytopathic effect: 2.17%
8.33 nM
  inhibition of SARS-CoV-2 cytopathic effect: 3.9%
100 nM
  inhibition of SARS-CoV-2 cytopathic effect: -1%
833.33 nM
  inhibition of SARS-CoV-2 cytopathic effect: 2.95%
10000 nM
  inhibition of SARS-CoV-2 cytopathic effect: -0.8%

## CCN(CC)CCCCC1CCN(CC(=O)N2c3ccccc3C(=O)Nc3cccnc32)CC1
1 nM
  inhibition of SARS-CoV-2 cytopathic effect: -0.6%
8.33 nM
  inhibition of SARS-CoV-2 cytopathic effect: 0.18%
100 nM
  inhibition of SARS-CoV-2 cytopathic effect: -0.52%
833.33 nM
  inhibition of SARS-CoV-2 cytopathic effect: -1.51%
10000 nM
  inhibition of SARS-CoV-2 cytopathic effect: -4.44%

## N[C@@H]1CCN(c2cccnc2)C1
1 nM
  inhibition of SARS-CoV-2 cytopathic effect: 0.23%
8.33 nM
  inhibition of SARS-CoV-2 cytopathic effect: 0.19%
100 nM
  inhibition of SARS-CoV-2 cytopathic effect: 1.46%
833.33 nM
  inhibition of SARS-CoV-2 cytopathic effect: 2.41%
10000 nM
  inhibition of SARS-CoV-2 cytopathic effect: 3.85%

## CCCCNc1c(C(=O)OCC)c(C)nc2c1cnn2CC [tracazolate]
1 nM
  inhibition of SARS-CoV-2 cytopathic effect: -0.41%
8.33 nM
  inhibition of SARS-CoV-2 cytopathic effect: 1.49%
100 nM
  inhibition of SARS-CoV-2 cytopathic effect: -0.22%
833.33 nM
  inhibition of SARS-CoV-2 cytopathic effect: -2.81%
10000 nM
  inhibition of SARS-CoV-2 cytopathic effect: -1.99%

## COc1cc(O)c2c(c1)C(=O)c1cc(C)cc(O)c1C2=O [rheochrysidin]
1 nM
  inhibition of SARS-CoV-2 cytopathic effect: 1.91%
8.33 nM
  inhibition of SARS-CoV-2 cytopathic effect: 1.62%
100 nM
  inhibition of SARS-CoV-2 cytopathic effect: 1.33%
833.33 nM
  inhibition of SARS-CoV-2 cytopathic effect: -0.52%
10000 nM
  inhibition of SARS-CoV-2 cytopathic effect: -0.59%

## NC[C@@H]1O[C@H](O[C@@H]2[C@@H](CO)OC(O[C@@H]3[C@@H](O)[C@H](N)C[C@H](N)[C@H]3OC3O[C@H](CN)[C@@H](O)[C@H](O)[C@H]3N)[C@@H]2O)[C@H](N)[C@@H](O)[C@@H]1O (stereo not given in full)
1 nM
  inhibition of SARS-CoV-2 cytopathic effect: -1.31%
8.33 nM
  inhibition of SARS-CoV-2 cytopathic effect: -1.2%
100 nM
  inhibition of SARS-CoV-2 cytopathic effect: 0.22%
833.33 nM
  inhibition of SARS-CoV-2 cytopathic effect: 1.17%
10000 nM
  inhibition of SARS-CoV-2 cytopathic effect: -0.07%

## Cc1cc(C)c(S(=O)(=O)Nc2cccc(C(F)(F)F)c2)c(C)c1
1 nM
  inhibition of SARS-CoV-2 cytopathic effect: -1.28%
8.33 nM
  inhibition of SARS-CoV-2 cytopathic effect: 1.26%
100 nM
  inhibition of SARS-CoV-2 cytopathic effect: 1.15%
833.33 nM
  inhibition of SARS-CoV-2 cytopathic effect: 1.42%
10000 nM
  inhibition of SARS-CoV-2 cytopathic effect: 2.48%

## Fc1ccc(-c2nc3n(c2-c2ccncc2)CCS3)cc1
1 nM
  inhibition of SARS-CoV-2 cytopathic effect: 1.58%
8.33 nM
  inhibition of SARS-CoV-2 cytopathic effect: -0.78%
100 nM
  inhibition of SARS-CoV-2 cytopathic effect: -1.15%
833.33 nM
  inhibition of SARS-CoV-2 cytopathic effect: -1.03%
10000 nM
  inhibition of SARS-CoV-2 cytopathic effect: -1.09%

— the supplement of paper PMC13380429
